Measurements published in the supplement of paper PMC11732987, “Enantioselective OTUD7B fragment discovery through chemoproteomics screening and high-throughput optimisation” (Communications Chemistry, 2025).

Experiments:
Assay in all cases: log2 ratio of Biotin-Ahx-Ub-VS probe labelling (fragment/DMSO); higher = less target engagement (more negative = stronger competition), active = hit call of the paper (q ≤ 0.05, log2 ratio ≤ -1)
Settings in all cases: compound concentration: 200 uM; treatment time: 3 h
[1] = target: USP34 (UniProt Q70CQ2)
Sequence of USP34 (Q70CQ2 whole entry, the tested form may be a part): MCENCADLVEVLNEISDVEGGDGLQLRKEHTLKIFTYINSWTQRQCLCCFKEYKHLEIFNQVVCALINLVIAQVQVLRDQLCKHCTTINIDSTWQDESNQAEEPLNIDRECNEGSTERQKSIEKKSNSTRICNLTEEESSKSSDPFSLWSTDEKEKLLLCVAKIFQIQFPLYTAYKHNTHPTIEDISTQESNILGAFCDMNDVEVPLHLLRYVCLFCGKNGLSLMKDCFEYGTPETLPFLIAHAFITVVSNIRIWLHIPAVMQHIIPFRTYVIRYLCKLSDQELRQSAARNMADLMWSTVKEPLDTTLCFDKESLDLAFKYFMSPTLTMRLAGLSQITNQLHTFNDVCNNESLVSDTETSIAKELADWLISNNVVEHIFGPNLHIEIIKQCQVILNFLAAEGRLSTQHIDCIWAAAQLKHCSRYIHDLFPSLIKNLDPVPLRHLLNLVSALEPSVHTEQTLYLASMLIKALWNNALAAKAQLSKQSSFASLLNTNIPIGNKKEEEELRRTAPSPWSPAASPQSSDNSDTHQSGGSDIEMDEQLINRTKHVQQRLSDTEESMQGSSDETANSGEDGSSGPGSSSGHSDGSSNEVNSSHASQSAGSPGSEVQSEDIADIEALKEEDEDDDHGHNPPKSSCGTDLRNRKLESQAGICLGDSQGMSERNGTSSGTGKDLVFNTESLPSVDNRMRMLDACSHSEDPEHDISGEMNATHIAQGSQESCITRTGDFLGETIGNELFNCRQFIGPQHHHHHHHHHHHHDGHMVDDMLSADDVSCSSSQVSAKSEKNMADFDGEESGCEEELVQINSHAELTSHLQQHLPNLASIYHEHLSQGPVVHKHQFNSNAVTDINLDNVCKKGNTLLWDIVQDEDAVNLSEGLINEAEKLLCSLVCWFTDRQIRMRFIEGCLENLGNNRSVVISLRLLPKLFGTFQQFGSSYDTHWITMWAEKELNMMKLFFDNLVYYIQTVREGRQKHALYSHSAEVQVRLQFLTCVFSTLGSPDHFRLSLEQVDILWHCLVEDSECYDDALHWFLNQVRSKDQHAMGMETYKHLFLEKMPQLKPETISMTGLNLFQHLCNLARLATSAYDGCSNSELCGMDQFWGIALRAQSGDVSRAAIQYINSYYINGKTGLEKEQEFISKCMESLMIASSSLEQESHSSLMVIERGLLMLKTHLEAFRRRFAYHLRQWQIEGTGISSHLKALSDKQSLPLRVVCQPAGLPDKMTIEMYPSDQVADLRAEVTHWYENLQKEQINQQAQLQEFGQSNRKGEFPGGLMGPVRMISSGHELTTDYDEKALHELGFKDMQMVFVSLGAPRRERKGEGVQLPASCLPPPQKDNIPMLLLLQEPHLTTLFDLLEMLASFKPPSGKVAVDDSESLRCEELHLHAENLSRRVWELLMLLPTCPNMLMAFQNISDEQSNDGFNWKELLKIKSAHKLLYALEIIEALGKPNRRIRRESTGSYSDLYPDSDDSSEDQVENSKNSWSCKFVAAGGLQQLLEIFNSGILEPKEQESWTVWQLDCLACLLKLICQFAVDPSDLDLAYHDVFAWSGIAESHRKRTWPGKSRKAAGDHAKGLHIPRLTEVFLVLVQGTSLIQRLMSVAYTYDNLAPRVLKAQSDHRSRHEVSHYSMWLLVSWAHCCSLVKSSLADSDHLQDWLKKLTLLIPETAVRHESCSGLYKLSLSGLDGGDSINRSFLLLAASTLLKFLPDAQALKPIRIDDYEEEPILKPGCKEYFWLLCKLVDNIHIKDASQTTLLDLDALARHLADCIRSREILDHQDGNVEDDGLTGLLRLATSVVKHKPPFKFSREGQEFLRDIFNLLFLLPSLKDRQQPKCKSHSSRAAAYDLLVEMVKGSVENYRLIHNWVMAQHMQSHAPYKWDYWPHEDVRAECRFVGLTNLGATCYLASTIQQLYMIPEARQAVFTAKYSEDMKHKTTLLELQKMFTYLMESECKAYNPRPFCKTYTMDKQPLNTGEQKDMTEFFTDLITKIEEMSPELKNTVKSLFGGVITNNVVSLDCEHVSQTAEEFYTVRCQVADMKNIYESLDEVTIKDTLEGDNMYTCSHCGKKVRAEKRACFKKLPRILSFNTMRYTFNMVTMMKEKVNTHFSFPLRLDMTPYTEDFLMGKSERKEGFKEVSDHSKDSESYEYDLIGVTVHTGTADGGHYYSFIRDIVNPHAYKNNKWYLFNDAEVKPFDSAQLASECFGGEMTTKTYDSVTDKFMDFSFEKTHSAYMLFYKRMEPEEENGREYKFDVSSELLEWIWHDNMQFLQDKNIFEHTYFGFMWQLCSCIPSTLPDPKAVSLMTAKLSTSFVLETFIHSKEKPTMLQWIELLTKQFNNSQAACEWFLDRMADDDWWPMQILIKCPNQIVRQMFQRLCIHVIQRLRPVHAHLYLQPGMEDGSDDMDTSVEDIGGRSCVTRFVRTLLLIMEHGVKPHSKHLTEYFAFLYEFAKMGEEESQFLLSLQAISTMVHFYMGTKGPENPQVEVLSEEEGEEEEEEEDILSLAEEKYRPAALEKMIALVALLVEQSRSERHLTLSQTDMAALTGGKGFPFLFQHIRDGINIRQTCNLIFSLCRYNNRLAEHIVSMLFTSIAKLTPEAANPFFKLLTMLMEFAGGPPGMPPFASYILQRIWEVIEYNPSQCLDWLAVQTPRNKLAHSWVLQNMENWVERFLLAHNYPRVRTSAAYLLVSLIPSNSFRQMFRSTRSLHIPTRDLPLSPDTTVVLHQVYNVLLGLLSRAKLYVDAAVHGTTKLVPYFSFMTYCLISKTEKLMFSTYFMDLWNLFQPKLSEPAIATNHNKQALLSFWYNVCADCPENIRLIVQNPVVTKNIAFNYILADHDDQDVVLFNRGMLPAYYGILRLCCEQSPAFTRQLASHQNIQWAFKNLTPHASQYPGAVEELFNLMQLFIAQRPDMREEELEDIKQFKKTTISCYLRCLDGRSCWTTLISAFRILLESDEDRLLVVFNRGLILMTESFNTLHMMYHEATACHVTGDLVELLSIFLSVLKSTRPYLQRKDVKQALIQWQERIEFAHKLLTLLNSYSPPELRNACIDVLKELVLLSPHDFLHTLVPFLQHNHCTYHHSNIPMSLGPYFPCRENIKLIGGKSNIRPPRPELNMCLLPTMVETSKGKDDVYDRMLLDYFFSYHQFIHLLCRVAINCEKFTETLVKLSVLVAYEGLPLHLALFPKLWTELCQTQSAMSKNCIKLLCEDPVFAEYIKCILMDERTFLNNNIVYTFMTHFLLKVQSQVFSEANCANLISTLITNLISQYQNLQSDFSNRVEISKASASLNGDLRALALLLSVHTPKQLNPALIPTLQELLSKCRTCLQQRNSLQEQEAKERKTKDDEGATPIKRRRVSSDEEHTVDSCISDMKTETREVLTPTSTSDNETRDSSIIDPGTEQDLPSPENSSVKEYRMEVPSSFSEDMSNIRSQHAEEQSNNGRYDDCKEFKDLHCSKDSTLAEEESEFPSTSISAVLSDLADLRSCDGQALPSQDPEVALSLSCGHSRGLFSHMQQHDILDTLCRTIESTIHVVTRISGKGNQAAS
How it was run: (§1)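 Each value is an average log2 ratio of fragment to vehicle, tested by unpaired t-test. The underlying Spectronaut label-free quantities were global-median-normalised, and only proteins with ≥2 unique peptides were included. Triplicate HEK293T lysate samples (495 µg) were exposed to fragment at 200 µM or vehicle for 3 h, then to Biotin-Ahx-Ub-VS at 0.5 µM final for 1 h, before NeutrAvidin enrichment of labelled DUBs, LysC and trypsin digestion, and diaPASEF LC-MS/MS.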

[2] = target: T1, USP36 (UniProt Q9P275)
T1 sequence (whole entry): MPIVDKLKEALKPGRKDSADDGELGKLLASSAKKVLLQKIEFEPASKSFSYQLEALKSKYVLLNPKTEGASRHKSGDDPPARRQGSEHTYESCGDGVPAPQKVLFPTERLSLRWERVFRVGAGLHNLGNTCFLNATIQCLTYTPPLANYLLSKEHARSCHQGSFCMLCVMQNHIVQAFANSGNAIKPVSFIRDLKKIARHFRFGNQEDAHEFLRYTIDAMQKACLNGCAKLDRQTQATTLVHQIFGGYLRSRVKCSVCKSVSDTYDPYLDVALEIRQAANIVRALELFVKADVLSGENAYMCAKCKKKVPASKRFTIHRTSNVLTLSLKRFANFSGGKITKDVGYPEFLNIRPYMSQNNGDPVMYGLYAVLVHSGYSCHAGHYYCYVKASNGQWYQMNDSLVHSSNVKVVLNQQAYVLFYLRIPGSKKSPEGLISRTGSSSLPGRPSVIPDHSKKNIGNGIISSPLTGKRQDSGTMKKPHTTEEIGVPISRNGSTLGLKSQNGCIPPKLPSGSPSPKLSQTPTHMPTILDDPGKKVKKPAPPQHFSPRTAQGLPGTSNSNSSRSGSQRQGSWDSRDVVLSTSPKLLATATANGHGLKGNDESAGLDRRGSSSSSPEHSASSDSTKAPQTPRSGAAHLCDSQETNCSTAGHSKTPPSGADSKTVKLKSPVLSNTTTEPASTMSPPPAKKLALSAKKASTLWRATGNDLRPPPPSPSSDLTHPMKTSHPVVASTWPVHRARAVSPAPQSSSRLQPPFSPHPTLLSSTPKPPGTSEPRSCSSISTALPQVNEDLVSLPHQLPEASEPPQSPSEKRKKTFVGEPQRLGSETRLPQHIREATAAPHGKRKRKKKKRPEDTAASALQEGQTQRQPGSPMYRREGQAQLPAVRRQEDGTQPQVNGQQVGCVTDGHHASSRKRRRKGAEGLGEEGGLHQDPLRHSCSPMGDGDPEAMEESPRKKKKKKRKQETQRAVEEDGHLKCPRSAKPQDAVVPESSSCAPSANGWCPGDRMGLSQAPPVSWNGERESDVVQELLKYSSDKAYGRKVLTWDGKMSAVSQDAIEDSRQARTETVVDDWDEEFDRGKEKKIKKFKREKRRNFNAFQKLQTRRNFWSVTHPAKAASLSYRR
How it was run: as §1

[3] = target: T2, USP38 (UniProt Q8NB14)
T2 sequence (whole entry): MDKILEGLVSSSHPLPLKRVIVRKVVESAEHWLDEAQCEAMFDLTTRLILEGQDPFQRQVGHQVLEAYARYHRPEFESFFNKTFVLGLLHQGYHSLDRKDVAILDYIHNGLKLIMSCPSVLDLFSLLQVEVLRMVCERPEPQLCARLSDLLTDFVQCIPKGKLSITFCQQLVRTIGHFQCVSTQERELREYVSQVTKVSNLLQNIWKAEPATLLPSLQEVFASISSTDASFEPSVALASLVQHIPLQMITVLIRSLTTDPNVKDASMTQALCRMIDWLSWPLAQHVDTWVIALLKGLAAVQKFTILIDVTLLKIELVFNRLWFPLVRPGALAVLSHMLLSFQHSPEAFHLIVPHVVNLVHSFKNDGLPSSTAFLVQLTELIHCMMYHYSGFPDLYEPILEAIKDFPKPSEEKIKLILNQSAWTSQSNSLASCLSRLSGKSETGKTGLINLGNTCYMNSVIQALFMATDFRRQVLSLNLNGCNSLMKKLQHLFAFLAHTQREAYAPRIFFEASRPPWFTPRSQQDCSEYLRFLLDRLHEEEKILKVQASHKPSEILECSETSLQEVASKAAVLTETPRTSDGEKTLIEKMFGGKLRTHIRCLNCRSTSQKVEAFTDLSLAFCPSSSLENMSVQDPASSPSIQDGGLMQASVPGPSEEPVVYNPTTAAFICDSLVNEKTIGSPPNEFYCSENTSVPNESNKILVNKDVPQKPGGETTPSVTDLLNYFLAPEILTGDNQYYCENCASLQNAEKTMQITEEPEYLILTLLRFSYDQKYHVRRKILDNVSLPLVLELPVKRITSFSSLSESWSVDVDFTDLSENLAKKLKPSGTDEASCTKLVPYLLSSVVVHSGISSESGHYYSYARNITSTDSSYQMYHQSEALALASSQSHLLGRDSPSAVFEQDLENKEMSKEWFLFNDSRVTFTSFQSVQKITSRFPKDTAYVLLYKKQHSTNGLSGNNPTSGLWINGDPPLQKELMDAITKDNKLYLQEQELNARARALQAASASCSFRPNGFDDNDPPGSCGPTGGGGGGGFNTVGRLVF
How it was run: as §1

[4] = target: T3, USP39 (UniProt Q53GS9)
T3 sequence (whole entry): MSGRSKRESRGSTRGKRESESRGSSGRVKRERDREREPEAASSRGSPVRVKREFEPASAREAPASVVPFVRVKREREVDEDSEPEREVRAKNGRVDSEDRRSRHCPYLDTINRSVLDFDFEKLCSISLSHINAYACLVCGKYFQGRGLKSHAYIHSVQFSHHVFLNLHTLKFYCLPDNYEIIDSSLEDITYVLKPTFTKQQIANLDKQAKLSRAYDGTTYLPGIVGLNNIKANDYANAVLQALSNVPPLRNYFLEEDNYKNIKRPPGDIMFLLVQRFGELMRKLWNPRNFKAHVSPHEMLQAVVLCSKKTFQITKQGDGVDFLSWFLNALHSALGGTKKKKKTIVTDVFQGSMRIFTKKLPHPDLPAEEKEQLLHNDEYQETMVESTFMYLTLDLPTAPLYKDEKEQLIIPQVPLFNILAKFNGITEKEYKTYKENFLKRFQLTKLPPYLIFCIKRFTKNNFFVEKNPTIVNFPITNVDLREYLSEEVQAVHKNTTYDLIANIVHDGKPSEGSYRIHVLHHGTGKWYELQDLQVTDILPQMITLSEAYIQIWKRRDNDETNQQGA
How it was run: as §1

[5] = target: T4, USP4 (UniProt Q13107)
T4 sequence (whole entry): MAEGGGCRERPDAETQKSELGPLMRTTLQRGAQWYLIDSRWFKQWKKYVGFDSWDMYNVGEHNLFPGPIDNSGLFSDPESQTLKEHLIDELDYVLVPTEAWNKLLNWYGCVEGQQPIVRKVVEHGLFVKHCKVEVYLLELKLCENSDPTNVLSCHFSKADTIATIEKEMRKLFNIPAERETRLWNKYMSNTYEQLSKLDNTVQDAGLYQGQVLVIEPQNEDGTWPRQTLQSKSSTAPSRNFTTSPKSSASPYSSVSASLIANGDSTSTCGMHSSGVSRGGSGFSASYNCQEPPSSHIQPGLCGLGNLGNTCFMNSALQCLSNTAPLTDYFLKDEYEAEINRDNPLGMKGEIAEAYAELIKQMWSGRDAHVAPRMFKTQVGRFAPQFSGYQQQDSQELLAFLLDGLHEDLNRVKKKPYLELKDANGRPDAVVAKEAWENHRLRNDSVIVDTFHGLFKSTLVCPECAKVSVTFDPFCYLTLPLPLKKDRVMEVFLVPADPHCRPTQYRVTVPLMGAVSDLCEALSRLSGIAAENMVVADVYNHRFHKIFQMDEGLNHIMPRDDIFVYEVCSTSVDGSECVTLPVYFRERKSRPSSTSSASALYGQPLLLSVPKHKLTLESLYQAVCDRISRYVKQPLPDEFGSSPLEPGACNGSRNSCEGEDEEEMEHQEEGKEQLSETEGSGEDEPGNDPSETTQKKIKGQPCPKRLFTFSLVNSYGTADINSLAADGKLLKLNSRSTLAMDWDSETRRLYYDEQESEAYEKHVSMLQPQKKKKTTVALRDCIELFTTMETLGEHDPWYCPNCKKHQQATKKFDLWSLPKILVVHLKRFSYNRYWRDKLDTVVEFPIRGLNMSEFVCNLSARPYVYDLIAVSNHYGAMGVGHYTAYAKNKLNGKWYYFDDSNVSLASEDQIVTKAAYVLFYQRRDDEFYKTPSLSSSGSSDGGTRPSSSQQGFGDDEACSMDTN
How it was run: as §1

Measured: log2 ratio of Biotin-Ahx-Ub-VS probe labelling

O=C(CCl)N1CCC(S(=O)(=O)c2ccc(F)cc2)CC1
inactive: [1] -0.128 | [2] -0.00998 | [3] -0.00588 | [4] 0.031 | [5] -0.218
